# According to PubChem BioAssay (EPA / NIEHS):
# The source made the active and inactive calls. Rule for the calls: active = hit-call score of the fitted dose curve at least 0.9, where 1 is the maximum; inactive = score below 0.9.
# Experiment: CCTE_Shafer_MEA_acute_per_network_burst_electrodes_number_mean: CCTE's Neural Acute Assay for Mean Number of Electrodes in a Network Burst, Shafer Lab (AID 2284021);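 note: curves fitted for decreases only so hits reduce electrodes per burst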
# Procedure: CCTE_Shafer_MEA_acute assay is conducted using Axion Biosystems 48 well microelectrode array (MEA) plates and Maestro recording system. Each well of the MEA plate contains a grid of 16 microelectrodes embedded in the culture surface. Electrically active cells, such as neurons, can be cultured over the electrodes, and electrical activity in these cells can be recorded extracellularly. The spontaneous firing of neurons is captured from each electrode on a microsecond timescale providing both temporally and spatially precise data. […] The CCTE_Shafer_MEA_acute assay uses primary cultures of rat cortical neurons. As these cultures mature over time, neural networks develop functional activity and form cohesive networks in which electrical activity can be highly coordinated. Baseline 40-minute recordings are made on days post-plating 13 or 15, followed by a secondary 40-minute recording after chemical exposure.CCTE_Shafer_MEA_acute_per_network_burst_electrodes_number_mean is a component of the CCTE_Shafer_MEA_acute assay. It measures the average number of electrodes with activity during a network burst (a temporally-clustered group of action potential firing across multiple electrodes) in a recording in a microelectrode array (MEA) using Axion Biosystems Maestro 768 channel amplifier with the AxIS adaptive spike detector. The recordings before and after chemical treatment are used to calculate a percent change in the mean number of electrodes participating in network bursts in each well.Data from the assay component CCTE_Shafer_MEA_acute_per_network_burst_electrodes_number_mean was analyzed into 1 assay endpoint. This assay endpoint, CCTE_Shafer_MEA_acute_per_network_burst_electrodes_number_mean, was analyzed in the negative analysis fitting direction relative to DMSO as the negative control and baseline of activity. Using a type of functional reporter, gain or loss-of-signal activity can be used to understand electrical activity.
# Spontaneous activity in the cortical cultures was recorded using an Axion Biosystems Maestro 768 channel amplifier and Axion Integrated Studios (AxIS) v1.8 (or later) software. The amplifier recorded from all channels simultaneously (gain = 1200 x; sampling rate = 12.5 kHz/channel): raw signals were filtered with a Butterworth band-pass filter (300-5000 Hz), which filters out slower local field potentials leaving only fast potentials, i.e., "spikes", arising from extracellular currents associated with action potentials (Pine 2006; Wheeler and Nam 2011). On-line spike detection of filtered signals was conducted with the AxIS adaptive spike detector, using a threshold of 8x the root mean squared (rms) noise on each channel. Any electrodes with rms noise levels greater than 5 uV were grounded (e.g., no data were recorded). Once grounded, an electrode was grounded for the duration of the experiment. All recordings were conducted at 37 C. Wells were deemed usable if on the day of the exposure >/= 10 electrodes were active (defined as >/= 5 spikes/min). On DIV 13 or 15, a minimum of three wells from one cortical culture preparation were treated with each compound (0.03-40 uM). Prior to recording baseline activity, each mwMEA plate was placed in the Maestro at 37 C and allowed to sit for 20 min while firing rates stabilized. Baseline activity (40 min) was recorded before the addition of each compound. An additional 40 min of spontaneous activity was recorded in the presence of each compound. Changes in network parameters relative to baseline were assessed following compound treatment.
Compound,outcome,AC50
COP(=O)(CCC(=O)NCO)OC,inactive,
[N-]=[N+]=[N-],inactive,
Cc1ccc(N)cc1N,inactive,
ClC1=C(Cl)C2(Cl)C3C(Cl)C(Cl)CC3C1(Cl)C2(Cl)Cl (stereo not given),inactive,
CCCCC(CC)COP(=O)(Oc1ccccc1)Oc1ccccc1 (stereo not given),inactive,
CC(C)(C)c1ccccc1OP(=O)(Oc1ccccc1)Oc1ccccc1,,5 µM (active)
CC(Cl)(Cl)C(=O)O,inactive,
O=C(O)C1C(C(=O)O)C2(Cl)C(Cl)=C(Cl)C1(Cl)C2(Cl)Cl (stereo not given),inactive,
CCOP(=S)(Oc1ccc([N+](=O)[O-])cc1)c1ccccc1 (stereo not given),inactive,
ClC(Cl)(Cl)c1ccccc1,inactive,
CCC1(c2ccccc2)C(=O)N=C(O)NC1=O (stereo not given),inactive,
COCCOCCO,inactive,
c1ccc2c(c1)Nc1ccccc1S2,,7.45 µM (active)
Nc1ccc2ccccc2c1,inactive,
CCOc1ccc(C(C)(C)COCc2cccc(Oc3ccccc3)c2)cc1,inactive,
